What all share (experiment): DAPPL (digital affinity profiling via proximity ligation, sequencing); 10 mM Tris-HCl pH 7.5, 50 mM NaCl, 1 mM DTT, 4% glycerol, room temperature, 30 min; GST-TFs on glutathione beads, 16-mer random dsDNA library, 0.1% formaldehyde crosslink after washing; high values mean tight binding
Holding throughout (conditions): protein: recombinant; tags: N-terminal GST; dsDNA, one strand shown

The target of one assay is T1, ERF (Homo sapiens, UniProt P50548 1-548).
T1 sequence: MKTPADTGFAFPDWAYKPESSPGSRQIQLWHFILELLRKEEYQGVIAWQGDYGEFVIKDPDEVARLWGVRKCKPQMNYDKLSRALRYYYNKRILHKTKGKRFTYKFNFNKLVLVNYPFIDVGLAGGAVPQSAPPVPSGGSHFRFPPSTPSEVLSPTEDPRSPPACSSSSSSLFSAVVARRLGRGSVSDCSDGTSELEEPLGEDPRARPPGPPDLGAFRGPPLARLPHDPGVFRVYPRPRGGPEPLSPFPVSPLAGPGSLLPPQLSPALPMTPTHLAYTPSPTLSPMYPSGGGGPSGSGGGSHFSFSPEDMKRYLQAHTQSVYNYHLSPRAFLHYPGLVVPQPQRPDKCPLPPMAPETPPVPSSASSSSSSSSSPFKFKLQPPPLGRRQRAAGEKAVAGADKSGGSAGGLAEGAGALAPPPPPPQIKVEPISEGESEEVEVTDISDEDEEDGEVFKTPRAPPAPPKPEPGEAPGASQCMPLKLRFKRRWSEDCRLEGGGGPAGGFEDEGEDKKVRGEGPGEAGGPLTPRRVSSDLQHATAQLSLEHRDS
In a few lines:
(§1)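 Pools were built from human transcription factors expressed in yeast as GST fusions, captured on glutathione beads and DNA-barcoded, along with a tag-only sample. Incubation with 200 nmole of a 16-mer random double-stranded DNA library lasted 30 min at room temperature in Tris/NaCl/DTT/glycerol buffer, and was followed by washing, 0.1% formaldehyde crosslinking, proximity ligation, PCR amplification and Illumina NextSeq500 sequencing. Binding signal is the quotient of each hexamer's read frequency for a factor and its frequency for the tag-only sample.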

For another assay, the target named is T2, ETV3L (Homo sapiens, UniProt Q6ZN32 1-361).
T2 sequence: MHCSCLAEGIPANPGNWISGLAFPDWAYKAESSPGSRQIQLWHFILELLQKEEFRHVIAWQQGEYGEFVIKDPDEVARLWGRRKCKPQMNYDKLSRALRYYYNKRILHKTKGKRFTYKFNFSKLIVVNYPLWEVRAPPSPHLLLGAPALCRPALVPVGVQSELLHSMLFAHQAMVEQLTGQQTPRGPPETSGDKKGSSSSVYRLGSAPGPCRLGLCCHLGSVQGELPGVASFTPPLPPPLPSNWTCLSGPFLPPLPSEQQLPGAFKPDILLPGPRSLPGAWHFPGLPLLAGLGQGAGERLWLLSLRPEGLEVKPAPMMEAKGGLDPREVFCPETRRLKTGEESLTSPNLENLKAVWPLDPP
In a few lines: as §1

A further assay addresses T3, ETS2 (Homo sapiens, UniProt P15036 1-469).
T3 sequence: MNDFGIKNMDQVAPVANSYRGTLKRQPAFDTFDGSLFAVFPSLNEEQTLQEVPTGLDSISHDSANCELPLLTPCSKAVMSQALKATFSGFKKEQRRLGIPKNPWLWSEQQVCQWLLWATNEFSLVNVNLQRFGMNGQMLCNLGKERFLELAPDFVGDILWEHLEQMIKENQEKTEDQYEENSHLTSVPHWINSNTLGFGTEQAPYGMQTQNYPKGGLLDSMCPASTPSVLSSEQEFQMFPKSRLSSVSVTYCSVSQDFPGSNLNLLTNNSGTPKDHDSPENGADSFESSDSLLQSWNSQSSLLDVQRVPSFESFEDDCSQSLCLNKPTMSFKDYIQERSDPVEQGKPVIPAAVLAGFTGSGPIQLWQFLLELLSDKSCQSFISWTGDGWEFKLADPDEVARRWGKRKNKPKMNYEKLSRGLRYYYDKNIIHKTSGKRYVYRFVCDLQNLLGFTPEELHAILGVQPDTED
In a few lines: as §1

For another assay, the target named is T4, SPDEF (Homo sapiens, UniProt O95238 1-335).
T4 sequence: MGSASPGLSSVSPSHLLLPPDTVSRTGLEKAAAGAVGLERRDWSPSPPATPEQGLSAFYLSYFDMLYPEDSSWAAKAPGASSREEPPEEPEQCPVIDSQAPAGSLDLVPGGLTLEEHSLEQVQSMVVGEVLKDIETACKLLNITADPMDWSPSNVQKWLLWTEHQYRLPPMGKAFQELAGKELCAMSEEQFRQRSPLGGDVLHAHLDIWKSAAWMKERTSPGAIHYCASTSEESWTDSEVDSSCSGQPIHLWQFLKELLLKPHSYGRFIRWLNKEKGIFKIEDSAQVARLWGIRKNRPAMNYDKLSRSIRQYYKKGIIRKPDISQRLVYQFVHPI
A digest of the protocol: as §1

The next assay deals with T5, ETV7 (Homo sapiens, UniProt Q9Y603 1-341).
T5 sequence: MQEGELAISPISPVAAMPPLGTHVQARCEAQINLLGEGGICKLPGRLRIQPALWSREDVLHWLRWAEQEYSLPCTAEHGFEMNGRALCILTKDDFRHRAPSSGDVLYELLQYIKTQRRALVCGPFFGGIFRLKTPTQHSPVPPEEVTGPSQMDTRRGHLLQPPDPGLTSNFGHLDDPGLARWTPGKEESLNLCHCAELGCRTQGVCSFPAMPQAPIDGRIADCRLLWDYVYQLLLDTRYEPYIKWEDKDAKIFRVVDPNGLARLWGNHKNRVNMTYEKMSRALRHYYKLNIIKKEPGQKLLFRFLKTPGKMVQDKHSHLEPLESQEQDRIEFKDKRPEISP
A digest of the protocol: as §1

The target in the next assay is T6, ELF5 (Homo sapiens, UniProt Q9UKW6-2 1-255).
T6 sequence: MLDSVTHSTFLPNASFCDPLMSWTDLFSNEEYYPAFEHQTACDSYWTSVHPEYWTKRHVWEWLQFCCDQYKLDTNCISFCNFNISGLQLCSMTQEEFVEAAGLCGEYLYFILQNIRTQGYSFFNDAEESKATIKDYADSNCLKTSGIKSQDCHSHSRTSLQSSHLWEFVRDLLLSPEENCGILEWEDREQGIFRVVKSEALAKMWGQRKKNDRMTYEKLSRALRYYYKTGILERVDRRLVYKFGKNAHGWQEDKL
In a few lines: as §1

For the next assay, the target named is T7, ETV3 (Homo sapiens, UniProt P41162-2 1-143).
T7 sequence: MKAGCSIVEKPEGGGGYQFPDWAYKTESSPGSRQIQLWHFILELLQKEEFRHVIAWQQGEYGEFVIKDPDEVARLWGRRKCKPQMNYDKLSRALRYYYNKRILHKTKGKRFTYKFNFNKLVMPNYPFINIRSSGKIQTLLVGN
A digest of the protocol: as §1

In the next assay the target is ETV6 (Homo sapiens, UniProt P41212 1-452). A digest of the protocol:
as §1

Data on seven sequences can be found in article PMC7862700, “An all-to-all approach to the identification of sequence-specific readers for epigenetic DNA modifications on cytosine”.

Sequence of ETV6 (P41212 whole entry): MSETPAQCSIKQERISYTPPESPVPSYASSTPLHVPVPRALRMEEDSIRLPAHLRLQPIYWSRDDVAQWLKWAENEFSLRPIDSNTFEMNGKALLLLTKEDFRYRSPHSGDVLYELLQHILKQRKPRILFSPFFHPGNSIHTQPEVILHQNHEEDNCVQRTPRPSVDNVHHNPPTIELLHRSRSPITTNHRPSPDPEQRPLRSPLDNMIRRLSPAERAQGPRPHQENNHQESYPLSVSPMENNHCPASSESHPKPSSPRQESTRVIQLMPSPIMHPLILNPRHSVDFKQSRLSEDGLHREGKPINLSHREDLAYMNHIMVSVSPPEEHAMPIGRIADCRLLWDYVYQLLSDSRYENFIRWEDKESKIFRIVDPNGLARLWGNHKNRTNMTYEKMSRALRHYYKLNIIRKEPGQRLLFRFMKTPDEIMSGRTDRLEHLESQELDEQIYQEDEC

As to CGAAAG, the binding signal with ERF is 1.11 fold enrichment (6-mer frequency, TF over GST control); with ETV3L, 1.05 fold enrichment (6-mer frequency, TF over GST control); with ETS2, 1.11 fold enrichment (6-mer frequency, TF over GST control); with SPDEF, 1.07 fold enrichment (6-mer frequency, TF over GST control); in the assay with ETV7, 1.19 fold enrichment (6-mer frequency, TF over GST control); with ELF5, 1 fold enrichment (6-mer frequency, TF over GST control). The binding signal was 1.02 fold enrichment (6-mer frequency, TF over GST control) with ETV3 and 1.02 fold enrichment (6-mer frequency, TF over GST control) with ETV6.

Consider TACGTC, for which the binding signal with ERF is 1.08 fold enrichment (6-mer frequency, TF over GST control); with ETV3L it was 1.27 fold enrichment (6-mer frequency, TF over GST control); with ETS2, 1.2 fold enrichment (6-mer frequency, TF over GST control); with SPDEF, 1.33 fold enrichment (6-mer frequency, TF over GST control); with ETV7 it was 1.27 fold enrichment (6-mer frequency, TF over GST control); in the assay with ELF5, 1.23 fold enrichment (6-mer frequency, TF over GST control). For the same sequence, the binding signal with ETV3 was 1.14 fold enrichment (6-mer frequency, TF over GST control); with ETV6, 1.37 fold enrichment (6-mer frequency, TF over GST control).

For CACCCC, the binding signal with ERF is 1.36 fold enrichment (6-mer frequency, TF over GST control); with ETV3L it was 1.34 fold enrichment (6-mer frequency, TF over GST control); with ETS2, 1.22 fold enrichment (6-mer frequency, TF over GST control); with SPDEF it was 1.24 fold enrichment (6-mer frequency, TF over GST control); in the assay with ETV7, 1.11 fold enrichment (6-mer frequency, TF over GST control); in the assay with ELF5, 1.16 fold enrichment (6-mer frequency, TF over GST control). In addition, the binding signal with ETV3 is 1.27 fold enrichment (6-mer frequency, TF over GST control); with ETV6, 1.14 fold enrichment (6-mer frequency, TF over GST control).

For the sequence TAGCAA, the binding signal was 1.28 fold enrichment (6-mer frequency, TF over GST control) with ERF; 1.22 fold enrichment (6-mer frequency, TF over GST control) with ETV3L; 1.26 fold enrichment (6-mer frequency, TF over GST control) with ETS2; 1.23 fold enrichment (6-mer frequency, TF over GST control) with SPDEF; 1.25 fold enrichment (6-mer frequency, TF over GST control) with ETV7; 1.23 fold enrichment (6-mer frequency, TF over GST control) in the assay with ELF5. Moreover, the binding signal with ETV3 was 1.34 fold enrichment (6-mer frequency, TF over GST control); with ETV6, 1.29 fold enrichment (6-mer frequency, TF over GST control).

For the sequence TGGTTA, the binding signal is 1.05 fold enrichment (6-mer frequency, TF over GST control) with ERF; 1.12 fold enrichment (6-mer frequency, TF over GST control) in the assay with ETV3L; 1.07 fold enrichment (6-mer frequency, TF over GST control) in the assay with ETS2; 1.07 fold enrichment (6-mer frequency, TF over GST control) with SPDEF; 1.16 fold enrichment (6-mer frequency, TF over GST control) with ETV7; 1.05 fold enrichment (6-mer frequency, TF over GST control) in the assay with ELF5. Besides, the binding signal is 1.05 fold enrichment (6-mer frequency, TF over GST control) with ETV3 and 1.1 fold enrichment (6-mer frequency, TF over GST control) in the assay with ETV6.

In the case of TGATGA, the binding signal in the assay with ERF is 1.25 fold enrichment (6-mer frequency, TF over GST control); with ETV3L, 1.4 fold enrichment (6-mer frequency, TF over GST control); with ETS2, 1.28 fold enrichment (6-mer frequency, TF over GST control); with SPDEF it was 1.19 fold enrichment (6-mer frequency, TF over GST control); with ETV7, 1.26 fold enrichment (6-mer frequency, TF over GST control); with ELF5 it was 1.21 fold enrichment (6-mer frequency, TF over GST control). For the same sequence, the binding signal was 1.33 fold enrichment (6-mer frequency, TF over GST control) with ETV3 and 1.34 fold enrichment (6-mer frequency, TF over GST control) in the assay with ETV6.

Regarding ATGTAT, the binding signal was 1.47 fold enrichment (6-mer frequency, TF over GST control) with ERF; 1.48 fold enrichment (6-mer frequency, TF over GST control) in the assay with ETV3L; 1.34 fold enrichment (6-mer frequency, TF over GST control) with ETS2; 1.65 fold enrichment (6-mer frequency, TF over GST control) with SPDEF; 1.47 fold enrichment (6-mer frequency, TF over GST control) in the assay with ETV7; 1.31 fold enrichment (6-mer frequency, TF over GST control) with ELF5. For the same sequence, the binding signal with ETV3 was 1.42 fold enrichment (6-mer frequency, TF over GST control); with ETV6 it was 1.32 fold enrichment (6-mer frequency, TF over GST control).
